# Rows were chosen to be rich in hits. Some 12% of all compounds tested hit in one or more screens of this group.
# AmpC inh detg: AmpC beta-lactamase inhibition with detergent present | P00811 | AmpC hydrolysis of nitrocefin, absorbance 480 nm, 0.01% Triton | Potency, µM (top dose mostly 114 µM), hits mostly inhibitors | actives 0.041% (n = 370,000) | AID 485294; further: nearly all actives have a fitted effect of over 25% in size
# Target sequence (P00811 whole entry, looked up): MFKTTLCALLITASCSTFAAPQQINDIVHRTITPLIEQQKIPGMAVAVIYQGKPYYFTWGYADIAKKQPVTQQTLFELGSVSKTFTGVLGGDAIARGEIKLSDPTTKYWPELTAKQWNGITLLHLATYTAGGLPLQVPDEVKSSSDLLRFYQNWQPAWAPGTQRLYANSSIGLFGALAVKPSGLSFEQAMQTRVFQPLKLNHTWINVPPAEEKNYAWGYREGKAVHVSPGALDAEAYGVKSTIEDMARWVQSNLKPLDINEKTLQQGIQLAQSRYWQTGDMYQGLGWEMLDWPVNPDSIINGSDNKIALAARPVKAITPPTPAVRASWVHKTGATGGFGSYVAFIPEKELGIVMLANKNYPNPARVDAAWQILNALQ
#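 20 mM phosphate pH 7.0 + 0.01% (detergent screen) or 0.0001% Triton X-100; 5.3 nM AmpC reagent; cpd preinc 15 min RT; nitrocefin (800 uM stock) to start; A480 q20 s × 4 min; Activity was normalised to no-enzyme and no-compound control wells.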
# Sm TGR inh: inhibitors of Schistosoma mansoni thioredoxin glutathione reductase; Q962Y6; purified TGR, DTNB reduction, TNB absorbance 405 nm; Potency, µM (highest dose often 114 µM), usual class: inhibitors; actives 3% (n = 360,000); AID 485364; further: nearly all actives have a fitted effect of over 60% in size
#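 Kinetic colorimetric format: TGR-catalysed, NADPH-driven DTNB reduction monitored via TNB absorbance. Enzyme dispensed at 20 nM; compound exposure 15 min at room temperature before reaction start.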
# AmpC no deterg: inhibitors of E. coli AmpC beta-lactamase without detergent. Potency, µM (titrated, usually from 57.1 µM), actives largely listed as inhibitors. actives 0.52% (n = 330,000). AmpC nitrocefin hydrolysis, absorbance 480 nm, 0.0001% Triton. AID 485341. P00811; further: nearly all actives have a fitted effect of over 20% in size
#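 20 mM phosphate pH 7.0 + 0.01% (detergent screen) or 0.0001% Triton X-100; 5.3 nM AmpC reagent; cpd preinc 15 min RT; nitrocefin (800 uM stock) to start; A480 q20 s × 4 min; Activity was normalised to no-enzyme and no-compound control wells.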
# SARS PLP yeast: SARS-CoV PLP inhibition in yeast. AID 485353. actives 0.19% (n = 330,000). S. cerevisiae expressing SARS-CoV PLpro, growth rescue. Potency, µM (titrated, usually from 32.9 µM), usual class: activators; calls by dose curve; further: nearly all actives have a fitted effect of over 55% in size
# Pf growth 96h: inhibits malaria parasite growth, 96 h; P. falciparum luciferase reporter growth, 96 h; Potency, µM (doses to about 28.7 µM), actives largely listed as inhibitors; actives 6.9% (n = 320,000)
#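 Luminescence readout: decreased luciferase signal marks inhibited growth of reporter-expressing P. falciparum in infected red cells (2% hematocrit, 0.05% parasitemia final), exposed to compound two generations (96 h, 37 C, 5% CO2).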
# Pf growth 48h: inhibits P. falciparum growth in the first generation, 48 h. AID 504832. actives 5.9% (n = 310,000). P. falciparum luciferase growth in erythrocytes, 48 h. Potency, µM (titrated, usually from 28.7 µM), hits mostly inhibitors
#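 First compound was added to culture medium, then infected red cells at 0.1% parasitemia and 2% hematocrit (final). After incubation at 37 C under 5% CO2, luciferase detection reagent was dispensed and light output recorded.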
# A number is an active result; i = inactive; ? = inconclusive; nt = not tested or not shown; ! = not confirmed by another sample; [ ] = another dose, or the depositor's remark. Unless noted, the call rests on the fitted dose curve; in most records, active means well fitted curve in the direction sought with a large enough effect; inconclusive means small, poorly fitted or top-dose-only effect, or another doubt; inactive means no such curve, though single readings can be large; an effect the other way counts as inactive or inconclusive.
SMILES,AmpC inh detg,Sm TGR inh,AmpC no deterg,SARS PLP yeast,Pf growth 96h,Pf growth 48h
COc1ccccc1NC(=O)C1CCN(c2cnccn2)CC1,i,i,nt,nt,nt,nt
O=C(CN1C(=O)CC(c2ccccc2)S(=O)(=O)c2ccccc21)N1CCCC1 (centres undefined),?,i,i,i,i,i
O=C(CCS(=O)(=O)c1ccc(Br)cc1)Nc1ccc(F)cc1F,i,i,nt,nt,nt,nt
CCCCCCCCCCCCCCCC[n+]1ccccc1,nt,nt,nt,nt,1.51µM,3.79µM
CCOC(=O)c1cc2c(=O)n3ccccc3nc2n(Cc2ccco2)c1=NC(=O)c1cc(C)cc(C)c1,i,i,nt,nt,nt,nt
c1ccc(CN2CCC(Nc3nc(-c4ccccc4)nc4ccccc34)CC2)cc1,i,i,i,i,nt,8.3µM
CCC(C)C(NC(=O)c1ccccc1NC(=O)c1ccco1)C(=O)NNC(=O)c1ccncc1 (centres undefined),i,i,i,i,?,10µM
CC(=O)c1c(O)cc(C)n(Nc2nc(C)cc(C)n2)c1=O,i,i,i,i,?,12µM
O=C(NC(Cc1ccccc1)C(=O)O)/C(=C\c1ccc(F)cc1)NC(=O)c1ccco1 (centres undefined),i,i,i,i,i,i
Nc1cc(S(=O)(=O)C(F)(F)F)ccc1C(=O)O,i,i,i,i,i,i
CCOC(=O)c1ccc(N2CSC3=C(C#N)C(c4ccc(OC)cc4OC)CC(=O)N3C2)cc1 (centres undefined),?,?,i,i,?,nt
Cc1cc(C)n(/N=C/c2cccs2)c(=O)c1C#N,?,i,i,i,?,i
CCn1c2ccccc2c2nnc(N3CCN(c4ccc(OC)cc4)CC3)nc21,i,i,nt,nt,nt,nt
O=C(Nc1ccc2c(c1)OCO2)NC1(C(F)(F)F)Oc2ccccc2O1,?,35µM,i,i,i,nt
Cc1ccccc1-c1noc(CSc2nc(-c3ccc(F)cc3)cc(=O)[nH]2)n1,i,i,nt,nt,nt,nt
CC1(C(=O)N(CC(=O)NC2CCCC2)Cc2ccco2)CC(=O)N=C2C=CC=CN21 (centres undefined),i,i,i,i,?,i
C[n+]1ccc(-c2ccccc2)c2ccccc21,i,i,i,i,?,1µM
CCOC(=O)N1CCC(NC(=O)CSCc2nc(-c3ccccc3Cl)oc2C)CC1,i,i,i,i,i,i
O=C(C1=C[C@@H]2[C@H]3C(=O)N(c4ccccc4Cl)C(=O)[C@H]3[C@@H](C(=O)c3ccc(Cl)cc3)N2C=C1)c1ccccc1,i,25µM,i,i,?,?
O=C(COc1ccc(Br)cc1)NCCCNC(=O)c1cnccn1,i,i,i,i,?,?
Cc1cc(O)c(C(C)C)cc1NS(=O)(=O)c1ccccc1,?,i,i,i,i,i
O=C(CSc1ccccc1)NNC(=O)c1ccncc1,i,i,i,i,i,i
CC(=O)c1ccc(N2CCN(C(=O)C3CCCN(c4ncnc5c4nc4n5CCCCC4)C3)CC2)cc1 (centres undefined),i,i,i,i,?,13µM
CCOc1ccc(-c2cc(C(=O)NN3CCN(C)CC3)c3cc(Cl)ccc3n2)cc1,i,i,i,i,4.15µM,2.33µM
COc1ccc(C2Nc3cccc4cccc(c34)N2)cc1,i,nt,i,i,i,?
SMILES,AmpC inh detg,Sm TGR inh,AmpC no deterg,SARS PLP yeast,Pf growth 96h,Pf growth 48h
Cn1c2ccc(Br)cc2c2nnc(SCC(=O)O)nc21,i,i,i,i,i,i
Cc1ccc(SCC(=O)Nc2ccccc2N2CCOCC2)cc1,i,i,i,i,?,i
COc1cc(/C=C2\SC(N)=NC2=O)cc(Cl)c1O,i,i,i,i,?,i
Cc1cc(F)ccc1Nc1nc2ccc(Cl)cc2n2cnnc12,i,i,nt,nt,nt,nt
Cc1oc2c(c1C(=O)c1ccccc1)C(=O)C(=O)c1ccccc1-2,i,?,i,i,13µM,9.3µM
Cc1ccccc1C(=O)NNc1ccc(-c2csnn2)cc1,i,i,i,i,i,1.9µM
O=S(=O)(Nc1cc(F)ccc1F)c1ccc2[nH]c3c(c2c1)CCCC3,i,i,nt,nt,nt,nt
O=C(NC(=S)N1CCCCC1)C12CC3CC(CC(C3)C1)C2,i,i,i,?,?,nt
CC(Oc1ccccc1Cl)C(=O)Nc1ccc(S(=O)(=O)N2CCCC2)cc1 (centres undefined),i,i,i,i,i,13µM
COc1cc(N(C(=O)Cc2cccs2)C(C(=O)NC2CCCCC2)c2cccc(OC)c2OC)ccc1-n1cnnn1 (centres undefined),i,i,i,i,i,10.4µM
Cc1ncc(CO)c2c1Oc1nc(-c3ccccc3)nc(SCC(=O)N3CCOCC3)c1C2,i,31.6µM,i,i,i,?
O=C(c1cccc(F)c1)N1CCN(C(=O)C(c2ccccc2)c2ccccc2)CC1,i,i,i,i,i,i
Cc1ccc2c(=O)n3c(nc2c1)C(Cc1ccccc1)NC(=O)c1cc(Cl)ccc1-3 (centres undefined),nt,nt,i,i,nt,nt
O=c1c2ccc(Cl)cc2nc(-c2cccc(C(F)(F)F)c2)n1O,i,i,i,i,10µM,?
Cc1sc2nc(SCC(=O)c3cc(C)n(CC4CCCO4)c3C)n(C(C)C)c(=O)c2c1C (centres undefined),?,i,i,?,8.28µM,?
OCCN1CCN(c2cc(C(F)(F)F)nc3ccccc23)CC1,i,i,i,i,i,12µM
Cc1cc([N+](=O)[O-])nn1CC(=O)c1ccccc1,i,i,i,i,i,i
COc1cc(O)c(C(CCN2CCCC2)c2cc(OC)c(OC)c(OC)c2)c(OC)c1 (centres undefined),i,?,i,i,2.9µM,4.1µM
CC(C)(C)C(=O)NC(NC(=S)Nc1sc2c(c1C#N)CCCC2)C(Cl)(Cl)Cl (centres undefined),i,i,1.1µM,i,?,i
O=C(C[n+]1cc(-c2ccc(Cl)c(Cl)c2)n2c1CCC2)OCc1ccccc1,i,i,i,i,i,i
Cc1ncc(CO)c2c1Oc1nc(-c3ccccc3)nc(SCC(=O)N3CCCCC3)c1C2,i,31.6µM!,i,i,?,?
O=[N+]([O-])c1cc(S(=O)(=O)N2CCCCCC2)ccc1Cl,i,nt,i,i,i,i
CC(=O)N(\C=C/C=C/C=C1\Sc2ccccc2C1=O)c1ccccc1,i,16µM,?,i,i,?
CC(NC(=O)CN1CCOCC1)c1ccc(F)cc1 (centres undefined),?,i,i,i,i,i
Cc1ccc(NC(=O)C2CCN(S(=O)(=O)c3ccc4[nH]c5c(c4c3)CCCCC5)CC2)cc1,i,i,nt,nt,nt,nt
CCOc1ccc2ccccc2c1C1NC(=S)N(C)C(C)=C1C(=O)OC (centres undefined),i,i,i,i,3.3µM,?
Clc1cccc(N/N=C(\Cc2nc3ccccc3[nH]2)c2ccccc2)c1,i,i,i,i,4.1µM,12µM
